An excerpt weighted towards active compounds, which were near 4% of everything screened.
Jurkat NFkB inh: inhibitors of induced NF-kB luciferase reporter, primary screen, TCR NF-kB activation inhibitor project, cell-based, luminescence, uHTS; Jurkat, PMA/ionomycin-induced NF-kB luciferase reporter; inhibition, % at 4 µM; 330,000 compounds, 0.53% hits; AID 435003, 2010; in the data active means inhibition above about 50%
697 NFkB inh: inhibitors of PMA/ionomycin-induced NF-kB reporter, 697 cells, primary screen, B-cell NF-kB inhibitor project, cell-based, luminescence, uHTS | 697 B-cell NF-kB luciferase reporter, 16 h | 330,000 compounds, 0.33% hits | inhibition, % at 4 µM; in the data active means inhibition above about 35%
Beta apoptosis: inhibitors of cytokine-induced beta cell apoptosis, primary screen, luminescence | 300,000 compounds, 0.8% hits | INS-1E cytokine-induced death, ATP luminescence, 48 h; percent of positive-control rescue, neutral wells zero | protection from apoptosis, % (concentration not given with the values);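 active means Every replicate reaches about 75%, or at least half do and their mean reaches it too, limit read from the data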;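 further: higher means more ATP so stronger rescue from cytokine killing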
Gli-Sufu antag: Gli-Sufu pathway antagonists, primary screen, luciferase luminescence, Sufu-KO-LIGHT cells, uHTS; inhibition, % at 5 µM; 340,000 compounds, 0.74% hits; Sufu-KO-LIGHT fibroblasts, Gli luciferase reporter luminescence;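 active means inhibition above about 55%, limit read from the data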
Mdm2-MdmX inh: inhibitors of human Mdm2-MdmX association, primary screen, cell-based, luminescence, split luciferase, SaOS-2, uHTS; inhibition, % at 8 µM; Protein Mdm4 (Homo sapiens) + E3 ubiquitin-protein ligase Mdm2 (Homo sapiens), …; 330,000 compounds, 3% hits; SaOS-2 split-luciferase Mdm2/MdmX complementation;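 active means inhibition of at least 50% at 8 µM in the primary screen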
Mdm2 MdmX conf: Mdm2-MdmX complex disruptors, retested hits, confirmation, luminescence, single concentration | shares compounds with Mdm2-MdmX inh | Mdm2-MdmX binding, luminescent assay | inhibition, % at 8 µM | 10,000 compounds, 55% hits | AID 489028, 2010; in the data active means inhibition above about 40%
FLuc counter: full-length luciferase signal inhibition, confirmation, counter-screen for Mdm2/MdmX interaction inhibitor project, cell-based, single concentration, SaOS-2. 6,200 compounds, 77% hits. AID 504607, 2011. shares compounds with Mdm2-MdmX inh. SaOS-2 full-length luciferase counterscreen, luminescence. inhibition, % at 8 µM;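 active means mean inhibition at 8 µM reaching about 37%, which flags the compound as non-specific, limit read from the data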;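 further: p53-null SaOS-2 cells with luciferase driven by a doxycycline-inducible promoter; compound on cells about two nights before reading with doxycycline added after day one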
Numbers stand for hits; i = inactive; nt = not tested or not shown.

SMILES | Jurkat NFkB inh | 697 NFkB inh | Beta apoptosis | Gli-Sufu antag | Mdm2-MdmX inh | Mdm2 MdmX conf | FLuc counter
CC(C)C[C@H]1CN=C(Nc2ccccc2)N1CCc1cccc(F)c1 | i | i | i | i | 58 | i | nt
O=[N+]([O-])c1ccc(Cl)c(-c2ccc(/C=N/c3c(-c4ccco4)nc4ccccn34)o2)c1 | i | i | i | i | 66 | i | nt
Cc1nnc(Sc2nc3ccccc3o2)c2ccccc12 | i | i | i | i | i | nt | nt
CCOc1ccc(C2(C)CC(=O)N(C)C2=O)cc1 (centres undefined) | i | i | nt | i | i | nt | nt
COc1cc(C(=O)/C=C/c2cccnc2)ccc1O | i | i | nt | i | 51 | i | nt
COc1ccc(C2=NNC(=Nc3cc(S(=O)(=O)N(C)C)ccc3C)SC2)c(OC)c1 | i | i | 103 | i | 67 | 50 | 54
CC(C)n1cnc2c(NCc3ccccc3)cc(N[C@H](C)CO)cc21 | i | i | 114 | i | 74 | 79 | 52
O=C(Nc1ccc2cn[nH]c2c1)c1c(Cl)cccc1Cl | i | i | nt | i | i | nt | nt
Cc1ccc2sc(N(CCCN(C)C)C(=O)c3ccc(S(=O)(=O)N4CCCCCC4)cc3)nc2c1C | i | i | nt | i | 63 | i | 89
c1ccc(-c2nnc(CN3CCCc4ccccc43)o2)cc1 | i | i | i | i | i | nt | nt
CC(=O)C1=C(C)OC(N)=C(C#N)C1c1cc2cccc(C)c2nc1Cl (centres undefined) | i | i | i | i | i | nt | nt
COCCn1c(SCC(=O)c2c(N)n(C3CC3)c(=O)[nH]c2=O)nc2ccccc21 | i | i | i | i | i | nt | nt
CC(=O)N1CCCc2cc(S(=O)(=O)N3CCCC(C(=O)NCc4ccc(C)cc4)C3)ccc21 (centres undefined) | i | i | i | i | i | nt | nt
COC(=O)c1ccc2c(=O)n(Cc3ccco3)c(SCC(=O)Nc3ccc(C)c(Cl)c3)nc2c1 | i | i | i | i | 68 | i | nt
COc1ccc(O)c(C(=O)c2cnn(-c3ccccn3)c2)c1 | i | i | i | i | i | nt | nt
COc1ccc(C(=O)Nn2c(SCC(=O)N3CCC(C)CC3)nc3ccccc3c2=O)cc1 | i | i | i | i | 59 | 48 | 142
COC(=O)C1=C(CN2CCc3ccccc32)NC(=O)NC1c1cc(C)ccc1C (centres undefined) | i | i | i | i | i | nt | nt
Cc1cc(N2C(=O)C(O)=C(C(=O)c3ccc(C)o3)C2c2ccc([N+](=O)[O-])cc2)no1 (centres undefined) | i | i | i | i | i | nt | nt
O=C1N[C@@H](Cc2c[nH]c3ccccc23)COC(=O)[C@@H](Cc2ccc(F)cc2)CC/C=C/C[C@@H]1CC(=O)N(CCO)Cc1ccccc1 | i | i | nt | i | 59 | i | nt
O=C1CCCc2c1cc(C(=O)Nc1ccc(Br)cn1)c(=O)n2-c1ccccc1 | i | i | i | i | 56.6 | i | nt
CCCCn1c(NC(=O)c2ccccc2Cl)c(C#N)c2nc3ccccc3nc21 | i | i | i | i | 57.7 | i | nt
COc1ccc(OC)c(NC(=O)C2CCCN(S(=O)(=O)c3c(C)noc3C)C2)c1 (centres undefined) | i | i | i | i | i | nt | nt
COc1ccc2c(c1)-c1c(ssc1=S)C(C)(C)N2C(=O)CSC1=NCCS1 | i | i | i | i | 64.0 | i | nt
CCCn1c(SCC(=O)Nc2cc(S(=O)(=O)N(C)C)ccc2OC)n[nH]c1=O | i | i | i | i | i | nt | nt
CC(=O)c1ccc(N2CCN(C(=O)c3cc(-c4ccncc4)nc4ccc(Cl)cc34)CC2)cc1 | i | i | i | i | 63 | i | nt
SMILES | Jurkat NFkB inh | 697 NFkB inh | Beta apoptosis | Gli-Sufu antag | Mdm2-MdmX inh | Mdm2 MdmX conf | FLuc counter
CCCn1nc(NS(=O)(=O)c2cccc3nonc23)c2cc3ccccc3nc21 | i | i | i | i | i | nt | nt
COc1cccc(/C(O)=C/c2nc3ccc(C(=O)NCCc4cccc(C)c4)cc3[nH]c2=O)c1 | i | i | i | i | 65 | i | nt
CC(C)c1cccc(-c2ccc3c(c2)S(=O)(=O)c2cccc(C(=O)NCc4ccccc4)c2C3=O)c1 | i | i | i | i | 59 | i | nt
CCSc1ncc(Cl)c(C(=O)Nc2ccccc2Cl)n1 | i | i | i | i | i | nt | nt
Cn1c(-c2ccc(F)cc2)cc2onc(-c3c(F)cccc3Cl)c2c1=O | i | i | i | i | i | nt | nt
COc1cc2c(cc1OC)CN(C(C)C(=O)N1CCc3ccccc31)CC2 (centres undefined) | i | i | i | i | 52 | i | 84
COc1cc(/C=N/NC(=O)c2cccnc2)ccc1OC(=O)c1ccc2c(c1)OCO2 | i | i | i | i | i | nt | nt
Cc1cccc2sc(N(CCN(C)C)C(=O)/C=C/c3cccs3)nc12 | i | i | i | i | 62.6 | i | nt
NC(N)=NS(=O)(=O)c1ccc(N/C=C/C(=O)c2ccc(Cl)c(Cl)c2)cc1 | i | i | i | i | i | nt | nt
O=C(NC(=O)c1ccc(Cl)cc1)Nc1ccc(-c2cnco2)cc1 | i | i | nt | nt | i | nt | nt
COc1ccc(/C=C/C(=O)N2CCN(C)CC2)cc1OC | i | i | i | i | i | nt | nt
CCOC(=O)C1CCCN(c2ccc(NC(=O)c3snc4c(=O)[nH]cnc34)cc2)C1 (centres undefined) | i | i | i | i | i | nt | nt
Cc1ccc(SCc2cc(=O)[nH]c(Nc3nc(C)c4ccc(C)cc4n3)n2)cc1 | i | i | nt | i | i | nt | nt
Cc1ccc(C)c(NC(=O)C2CC(O)CN2C(=O)Oc2ccccc2)c1 (centres undefined) | i | i | i | i | i | nt | nt
Cc1ccc(Nc2nc(N)nc(CN3CCCCCC3)n2)c(C)c1 | i | i | nt | i | i | nt | nt
O=Cc1cn(CC(O)CN2CCCCC2)c2ccccc12 (centres undefined) | i | i | i | i | i | nt | nt
CC(=O)Nc1ccc(NC(=S)NC(=O)c2oc3ccccc3c2C)cc1 | i | i | i | i | 62 | i | nt
CCOc1ccc2nc(NC3=NC(c4ccc(OC)cc4)CC(=O)N3)nc(C)c2c1 (centres undefined) | i | i | i | i | 98 | i | i
O=C(Nc1ccc(Cl)c(Cl)c1)Nc1ccc(N2CCCC2)c(S(=O)(=O)Nc2ccccc2Cl)c1 | i | i | i | i | 93.3 | 95.1 | i
Cc1oc2c(cc(NS(=O)(=O)c3ccc(F)cc3)c3ccccc32)c1C(=O)O | i | i | i | i | i | nt | nt
O=C(CCl)N(CCc1ccccc1)CCc1ccccc1 | i | i | i | i | 91 | i | nt
O=C(NNC(=O)c1cccc2ccccc12)c1ccc(-c2ccccc2)cc1 | i | i | i | i | i | nt | nt
CC(O)(CS(=O)(=O)Cc1ccc(Cl)cc1)C(=O)Nc1cccc(C(F)(F)F)c1 (centres undefined) | i | i | i | i | i | nt | nt
Cc1c(C(=O)N2CCN(c3ccccc3)CC2)oc2c(F)cccc12 | i | i | i | i | i | nt | nt
O=C(NC(=S)NC1CCCCC1)c1ccc(F)cc1 | i | i | i | i | i | nt | nt

Bioassay records: PubChem, several laboratories
